About 79,000 compounds went through this panel and 15% of them were active in at least one assay; those are over-represented in the sample as a whole. Calls of active or inactive are those of the source. Cut-off read from the data, not from the text of the source: active = growth inhibition above about 70%; inactive = the rest.
Tests used:
[1] = NCI Yeast Anticancer Drug Screen. Data for the rad52 strain (AID 147);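 note: 0% = growth of vehicle-treated control cultures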; settings: S. cerevisiae rad52 mutant growth inhibition, hits give high values
Procedure, shortened: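 Here a repair-compromised yeast strain receives each compound; its growth is then quantified and normalised to vehicle-only controls.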

[2] = NCI Yeast Anticancer Drug Screen. Data for the wt1 strain (AID 149);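 note: 0% = growth of vehicle-treated wt1 cultures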; settings: S. cerevisiae wt1 strain (SPY 50644) growth inhibition, hits give high values
Procedure, shortened: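 Vehicle-normalised growth inhibition; strain wt1; compound exposure.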

[3] = NCI Yeast Anticancer Drug Screen. Data for the rad50EPP+ strain (AID 151);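 note: 0% = growth of vehicle-treated control cultures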; settings: S. cerevisiae rad50 mutant strain, hits give high values
Procedure, shortened: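 Read-out is yeast growth inhibition relative to vehicle; cells used were the rad50EPP+ strain.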

[4] = NCI Yeast Anticancer Drug Screen. Data for the rad50 strain (AID 155);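 note: 0% = growth of vehicle-only cultures of the same strain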; settings: S. cerevisiae rad50 strain growth inhibition, hits give high values
Procedure, shortened: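 A DNA repair-deficient yeast mutant serves as the test organism; compound-induced growth inhibition is calculated against vehicle-treated cells.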

[5] = NCI Yeast Anticancer Drug Screen. Data for the mec2-1 strain (AID 157); settings: S. cerevisiae mec2-1 strain, hits give high values
Procedure, shortened: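 Using mec2-1 yeast: add compound, measure growth, express inhibition versus vehicle-treated cultures.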

[6] = NCI Yeast Anticancer Drug Screen. Data for the rad14 strain (AID 159);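 note: 0% = growth of vehicle-treated control cultures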; settings: S. cerevisiae rad14 strain growth inhibition, hits give high values
Procedure, shortened: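 Vehicle-treated cultures served as the baseline for growth inhibition of a DNA repair-mutant yeast strain exposed to each compound.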

[7] = NCI Yeast Anticancer Drug Screen. Data for the sgs1 mgt1 strain (AID 161);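 note: 0% = growth of cultures given vehicle only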; settings: S. cerevisiae sgs1 mgt1 strain, hits give high values
Procedure, shortened: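 This yeast growth screen uses a strain with defined DNA-repair lesions; compound-treated growth is compared with vehicle-treated growth.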

[8] = NCI Yeast Anticancer Drug Screen. Data for the CLN2oe strain (AID 163);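 note: 0% = growth of vehicle-only control cultures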; settings: S. cerevisiae CLN2oe strain, hits give high values
Procedure, shortened: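 Whole-cell yeast growth assay. A strain engineered for altered cell-cycle control received compound, and inhibition relative to vehicle-treated cultures was recorded.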

[9] = NCI Yeast Anticancer Drug Screen. Data for the cln2 rad14 strain (AID 165);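 note: 0% = growth equal to vehicle treated cultures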; settings: S. cerevisiae cln2 rad14 strain, hits give high values
Procedure, shortened: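 Yeast strain cln2 rad14, bearing defects in cell cycle control and DNA repair, serves as the test system; values reflect growth inhibition compared with vehicle.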

[10] = NCI Yeast Anticancer Drug Screen. Data for the bub3 strain (AID 167); settings: S. cerevisiae bub3 mutant strain, hits give high values
Procedure, shortened: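 Inhibition values come from growth of compound-treated mutant yeast normalised to vehicle-treated controls.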

[11] = NCI Yeast Anticancer Drug Screen. Data for the wt2 strain (AID 169);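 note: 0% = growth of vehicle-treated yeast cultures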; settings: S. cerevisiae wt2 strain growth inhibition, hits give high values
Procedure, shortened: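 Treated yeast vs. vehicle-treated yeast: growth inhibition determined.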

[12] = NCI Yeast Anticancer Drug Screen. Data for the mlh1 strain (AID 171);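 note: 0% = growth of vehicle-treated control cultures of the same strain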; settings: S. cerevisiae mlh1 strain growth inhibition, hits give high values
Procedure, shortened: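 A yeast strain with a defined genetic lesion serves as the test organism. Cultures receive compound or vehicle, and growth is measured.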

[13] = NCI Yeast Anticancer Drug Screen. Data for the sgs1 strain (AID 173);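 note: 0% = growth of vehicle-only control cultures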; settings: S. cerevisiae sgs1 mutant, hits give high values
Procedure, shortened: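 A genetically defined yeast mutant is incubated with the test compound, and its growth is compared to that of the same strain given vehicle.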

[14] = NCI Yeast Anticancer Drug Screen. Data for the mlh1 rad18 strain (AID 175); settings: S. cerevisiae mlh1 rad18 strain growth inhibition, hits give high values
Procedure, shortened: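 Steps: expose repair-defective yeast to compound; measure growth; express inhibition against vehicle-treated controls.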

[15] = NCI Yeast Anticancer Drug Screen. Data for the rad18 strain (AID 177); settings: S. cerevisiae rad18 mutant growth inhibition, hits give high values
Procedure, shortened: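 Measured value is growth inhibition of a yeast strain bearing a DNA repair alteration, referenced to vehicle-treated cells.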

[16] = at 5.0 µM (retest, dose inferred, filed as 0.5)
[17] = at 50.0 µM (retest, dose inferred, filed as 5.0)

Measured: growth inhibition

O=C1CC(C(O)(C(F)(F)F)C(F)(F)Cl)CCC1C(O)(C(F)(F)F)C(F)(F)Cl (stereo unspecified)
active: [1]; at 11.0 µM 72% | [1]; at 33.0 µM 93% | [1]; at 100.0 µM 97% | [2]; at 33.0 µM 91% | [2]; at 100.0 µM 97% | [4]; at 33.0 µM 91% | [4]; [17] 96% | [4]; at 50.0 µM 99.1% | [4]; at 100.0 µM 97% | [5]; at 11.0 µM 84% | [5]; at 33.0 µM 96% | [5]; [17] 96% | [5]; at 50.0 µM 99.5% | [5]; at 100.0 µM 98% | [6]; at 11.0 µM 85% | [6]; at 33.0 µM 97% | [6]; at 100.0 µM 99% | [7]; [17] 96% | [7]; at 50.0 µM 99.5% | [8]; at 1.2 µM 75% | [8]; at 3.7 µM 77% | [8]; at 11.0 µM 89% | [8]; at 33.0 µM 95% | [8]; at 100.0 µM 95% | [9]; [17] 96% | [9]; at 50.0 µM 99.2% | [10]; at 11.0 µM 76% | [10]; at 33.0 µM 95% | [10]; [17] 97% | [10]; at 50.0 µM 99.4% | [10]; at 100.0 µM 97% | [11]; at 11.0 µM 84% | [11]; at 33.0 µM 93% | [11]; at 100.0 µM 98% | [12]; at 33.0 µM 92% | [12]; at 100.0 µM 98% | [13]; at 11.0 µM 80% | [13]; at 33.0 µM 96% | [13]; at 100.0 µM 98% | [14]; [17] 97% | [14]; at 50.0 µM 99%
inactive: [1]; at 1.2 µM 54% | [1]; at 3.7 µM 46% | [2]; at 1.2 µM 32% | [2]; at 3.7 µM 44% | [2]; at 11.0 µM 68% | [3]; at 1.2 µM 12% | [3]; at 3.7 µM 24% | [3]; at 11.0 µM 38% | [3]; at 33.0 µM 46% | [3]; at 100.0 µM 41% | [4]; at 1.2 µM 45% | [4]; at 3.7 µM 33% | [4]; [16] 29% | [4]; at 11.0 µM 57% | [5]; at 1.2 µM 67% | [5]; at 3.7 µM 56% | [5]; [16] 35% | [6]; at 1.2 µM 66% | [6]; at 3.7 µM 50% | [7]; [16] 49% | [9]; [16] 44% | [10]; at 1.2 µM 60% | [10]; at 3.7 µM 45% | [10]; [16] 2% | [11]; at 1.2 µM 51% | [11]; at 3.7 µM 55% | [12]; at 1.2 µM 52% | [12]; at 3.7 µM 46% | [12]; at 11.0 µM 67% | [13]; at 1.2 µM 61% | [13]; at 3.7 µM 62% | [14]; [16] 42%

CCN(CC)CCNc1ccc2nc(C)n3c4ccc(OC)cc4c(=O)c1c23
inactive: [1]; at 1.2 µM 22% | [1]; at 3.7 µM 47% | [1]; at 11.0 µM 58% | [2]; at 1.2 µM 27% | [2]; at 3.7 µM 21% | [2]; at 11.0 µM 28% | [2]; at 33.0 µM 15% | [2]; at 100.0 µM 21% | [3]; at 1.2 µM 9% | [3]; at 3.7 µM 9% | [3]; at 11.0 µM 3% | [3]; at 33.0 µM 17% | [3]; at 100.0 µM 31% | [4]; at 1.2 µM 41% | [4]; at 3.7 µM 45% | [4]; at 11.0 µM 63% | [4]; at 50.0 µM -12.5% | [5]; at 1.2 µM 32% | [5]; at 3.7 µM 39% | [5]; [16] 16% | [5]; at 11.0 µM 37% | [5]; at 33.0 µM 40% | [5]; [17] 52% | [5]; at 50.0 µM 22.8% | [5]; at 100.0 µM 32% | [6]; at 1.2 µM 33% | [6]; at 3.7 µM 24% | [6]; at 11.0 µM 27% | [6]; at 33.0 µM 30% | [6]; at 100.0 µM 48% | [7]; [16] 13% | [7]; [17] 41% | [7]; at 50.0 µM 18.3% | [8]; at 1.2 µM 1% | [8]; at 3.7 µM 15% | [8]; at 11.0 µM 17% | [8]; at 33.0 µM 21% | [8]; at 100.0 µM 17% | [9]; [16] 25% | [9]; [17] 45% | [9]; at 50.0 µM 28.1% | [10]; at 1.2 µM 11% | [10]; at 3.7 µM 2% | [10]; [16] -31% | [10]; at 11.0 µM -3% | [10]; at 33.0 µM 16% | [10]; [17] 39% | [10]; at 50.0 µM 16.4% | [10]; at 100.0 µM 5% | [11]; at 1.2 µM -22% | [11]; at 3.7 µM -25% | [11]; at 11.0 µM -24% | [11]; at 33.0 µM -15% | [11]; at 100.0 µM -25% | [12]; at 1.2 µM 36% | [12]; at 3.7 µM 27% | [12]; at 11.0 µM 18% | [12]; at 33.0 µM 26% | [12]; at 100.0 µM 16% | [13]; at 1.2 µM 27% | [13]; at 3.7 µM 27% | [13]; at 11.0 µM 26% | [13]; at 33.0 µM 8% | [13]; at 100.0 µM 25% | [14]; [16] 29% | [14]; [17] 56% | [15]; at 1.2 µM 34% | [15]; at 3.7 µM 41% | [15]; at 11.0 µM 57% | [15]; at 33.0 µM 66%
active: [1]; at 33.0 µM 75% | [1]; at 100.0 µM 83% | [4]; [16] 84% | [4]; at 33.0 µM 82% | [4]; [17] 95% | [4]; at 100.0 µM 87% | [14]; at 50.0 µM 77.4% | [15]; at 100.0 µM 74%

CC(C)=CCC/C(C)=C/CN1C(=O)C=CC1=O
active: [1]; at 11.0 µM 99% | [1]; at 33.0 µM 99% | [1]; at 100.0 µM 99% | [2]; at 11.0 µM 100% | [2]; at 33.0 µM 100% | [2]; at 100.0 µM 99% | [3]; at 3.7 µM 86% | [3]; at 11.0 µM 99% | [3]; at 33.0 µM 99% | [3]; at 100.0 µM 99% | [4]; at 11.0 µM 99% | [4]; at 33.0 µM 99% | [4]; [17] 98% | [4]; at 50.0 µM 99.7% | [4]; at 100.0 µM 99% | [5]; at 11.0 µM 99% | [5]; at 33.0 µM 100% | [5]; [17] 99% | [5]; at 50.0 µM 99.7% | [5]; at 100.0 µM 100% | [6]; at 11.0 µM 100% | [6]; at 33.0 µM 100% | [6]; at 100.0 µM 100% | [7]; [17] 99% | [7]; at 50.0 µM 99.5% | [8]; at 11.0 µM 81% | [8]; at 33.0 µM 99% | [8]; at 100.0 µM 99% | [9]; [17] 99% | [9]; at 50.0 µM 99.3% | [10]; at 11.0 µM 99% | [10]; at 33.0 µM 99% | [10]; [17] 99% | [10]; at 50.0 µM 99.4% | [10]; at 100.0 µM 99% | [11]; at 3.7 µM 76% | [11]; at 11.0 µM 100% | [11]; at 33.0 µM 99% | [11]; at 100.0 µM 99%
inactive: [1]; at 1.2 µM 9% | [1]; at 3.7 µM 36% | [2]; at 1.2 µM 2% | [2]; at 3.7 µM 29% | [3]; at 1.2 µM 57% | [4]; at 1.2 µM 7% | [4]; at 3.7 µM 42% | [4]; [16] 13% | [5]; at 1.2 µM -3% | [5]; at 3.7 µM 17% | [5]; [16] -16% | [6]; at 1.2 µM 14% | [6]; at 3.7 µM 53% | [7]; [16] 36% | [8]; at 1.2 µM -13% | [8]; at 3.7 µM 5% | [9]; [16] -29% | [10]; at 1.2 µM 10% | [10]; at 3.7 µM 37% | [10]; [16] -24% | [11]; at 1.2 µM 24%
